Laboratory results from PubChem BioAssay (EPA / NIEHS).
“And” between values parts separate entries of the source, which are not always exact repeats. Equal values may be shown once. Some compounds were tested as several samples or in several runs, with calls that do not always agree. The source made the active and inactive calls. How the source made its calls: active means hit-call score of the fitted dose curve at least 0.9, where 1 is the maximum; inactive means score below 0.9.

Assay: APR_HepG2_P-H2AX_24hr: Apredica 24-hour HepG2 Assay for H2AX Phosphorylation (AID 2282920)
Conditions: high-content imaging, actives raise or lower the signal
Method: APR_HepG2_24hr is a cell-based, multiplexed-readout assay that uses HepG2, a human liver cell line, with measurements taken at 24 hours after chemical dosing in a 384-well plate.APR_HepG2_P-H2AX_24hr is one of 10 assay component(s) measured or calculated from the APR_HepG2_24hr assay. It is designed to make measurements of dna content, a form of viability reporter, as detected with fluorescence intensity signals by HCS Fluorescent Imaging technology.Data from the assay component APR_HepG2_P-H2AX_24hr was analyzed into 1 assay endpoint. This assay endpoint, APR_HepG2_P-H2AX_24hr, was analyzed with bidirectional fitting relative to DMSO as the negative control and baseline of activity. Using a type of viability reporter, measures of protein for gain or loss-of-signal activity can be used to understand the signaling at the pathway-level as they relate to the gene . Furthermore, this assay endpoint can be referred to as a primary readout, because this assay has produced multiple assay endpoints where this one serves a signaling function. To generalize the intended target to other relatable targets, this assay endpoint is annotated to the dna binding intended target family, where the subfamily is cellular response to DNA damage stimulus.
Cells were treated with dimethyl sulfoxide (DMSO) as a solvent control at a final concentration of 0.5% v/v or with compounds in DMSO with a resulting final DMSO concentration of 0.5% v/v. Compound treatment was done at concentrations of 0.39, 0.78, 1.56, 3.12, 6.24, 12.5, 25, 50, 100, and 200 uM in duplicate on each plate. Cells were treated with compounds for 1, 24, or 72 hr. Carbonyl […] m-chloro-phenylhydrazone (CCCP) and taxol were used as positive controls for mitochondrial function and cytoskeletal stability, respectively; DMSO served as the negative control for this experiment. Cells were fixed by the direct addition of 50 uL formaldehyde in Hank's Balanced Salt Solution (HBSS) to a final concentration of 3.7%. After incubation in the fixation medium for 30 min at room temperature (293-298 K), cells were rinsed twice with HBSS and treated with cell permeabilization buffer (16 uL of 0.5% Triton X-100) for 10 min at room temperature (293-298 K) before labeling. For mitochondrial membrane potential and mitochondrial measurements, pre-fixed cells were incubated with 50 uL of MitoTracker Red CMXRos (Invitrogen) at a concentration of 250 nM for 30 min before fixation. In the remaining cases, post-fixed cells were labeled by incubation with a multiplexed mixture of primary antibodies in HBSS for 60 min at room temperature (293-298 K) to detect immunoreactivity of c-Jun (1:500), phospho-histone H3 (1:100), phospho-histone H2A.x (1:200), p53 (1:400), alpha-tubulin (1:200) and Hoechst 33342 (2 ug/mL). Cells were labeled for multiplexed imaging on two separate plates: a) Hoechst 33342, MitoTracker Red, phospho-histone H3, and alpha-tubulin, and b) Hoechst 33342, phospho-histone H2A.x, and c-Jun. A final rinse with HBSS (50 uL) was performed before analysis. The primary and secondary antibodies for the proteins were phospho-histone H3 (rabbit anti-phospho-histone H3 and FITC-donkey anti-rabbit IgG), phospho-histone H2A.x (mouse anti-phospho-histone H2A.x and FITC-donkey anti-mouse IgG), c-Jun (rabbit anti-phospho-c-Jun and Cy3-donkey anti-rabbit IgG), p53 (sheep anti-p53 and Cy5-donkey anti-sheep IgG), alpha-tubulin (mouse anti-alpha-tubulin and Cy5-donkey anti-mouse IgG). These antibodies are available as the CellCiphr HepG2 assay kit (Millipore).Digital images of each well were captured using a Cellomics ArrayScan VTI (Thermo Scientific Cellomics) (0.8 NA objective, 0.63x optical coupler, and XF-93 filter set) at 20x magnification. The images were acquired using the autofocus feature of the ArrayScan instrument, which entails the following steps. First, the camera focuses on channel 1 (Hoechst 33342), where nuclei are identified. Second, a Z offset of 1 um is used for capturing mitochondria (MitoTracker Red). […]

Compound | outcome | AC50
CCOC(=O)C(C)Oc1ccc(Oc2nc3ccc(Cl)cc3o2)cc1 (stereo not given) | inactive | 
CCCCC(CC)COC(=O)c1ccccc1C(=O)O (stereo not given) | inactive | 
CCOC(=O)COc1cc(-n2ncc(C(F)(F)F)c(C)c2=O)c(F)cc1Cl | inactive | 
CC(=O)S[C@@H]1CC2=CC(=O)CC[C@]2(C)[C@H]2CC[C@@]3(C)[C@@H](CC[C@@]34CCC(=O)O4)[C@H]12 |  | 46.4 µM (active)
CCOC(=O)NCCOc1ccc(Oc2ccccc2)cc1 | inactive | 
COCCO | inactive | 
CCOC(=O)c1ccc(O)cc1 | inactive | 
CCNc1nc(N)nc(Cl)n1 | inactive | 
OB(O)O | inactive | 
O=C(O)c1ccccc1 | inactive | 
COC(=O)c1c(Cl)nn(C)c1S(=O)(=O)NC(=O)Nc1nc(OC)cc(OC)n1 | inactive | 
COC(=O)c1ccccc1C(=O)O | inactive | 
COC(=O)c1ccc(I)cc1S(=O)(=O)NC(=O)Nc1nc(C)nc(OC)n1 | inactive | 
CC(C)(C)[C@@H](O)[C@@H](Cc1ccc(Cl)cc1)n1cncn1 | inactive | 
COC(=O)CSc1cc(N=c2sc(=O)n3n2CCCC3)c(F)cc1Cl | inactive | 
O=C(Nc1ccc([N+](=O)[O-])cc1Cl)c1cc(Cl)ccc1O |  | 1.8 µM (active)
C#CCOC(=O)[C@@H](C)Oc1ccc(Oc2ncc(Cl)cc2F)cc1 | inactive | 
CN(C)C(=O)Nc1ccc(Cl)c(Cl)c1 | inactive | 
CSC(=O)c1cccc2nnsc12 | inactive | 
CCC(O)=C1C(=O)CC(C(=O)O)CC1=O (stereo not given) | inactive | 

Compound | outcome | AC50
CCSC(=O)N(CC(C)C)CC(C)C | inactive | 
CCCCOC(=O)C(C)Oc1ccc(Oc2ccc(C(F)(F)F)cn2)cc1 (stereo not given) | inactive | 
CC1(C)C(C=C(Cl)Cl)C1C(=O)OCc1cccc(Oc2ccccc2)c1 (stereo not given) | inactive | 
CCC(C)OC(=O)N1CCCCC1CCO (stereo not given) | inactive | 
C[C@]12C[C@H](O)[C@H]3[C@@H](CCC4=CC(=O)CC[C@@]43C)[C@@H]1CC[C@@H]2C(=O)CO |  | 96.6 µM (active)
CCCN(CCC)C(=O)SCC | inactive | 
CC(=O)[C@H]1CC[C@H]2[C@@H]3CCC4=CC(=O)CC[C@]4(C)[C@H]3CC[C@]12C |  | 116 µM (active)
CCCCOC(=O)[C@@H](C)Oc1ccc(Oc2ccc(C(F)(F)F)cn2)cc1 | inactive | 
COc1c(Cl)ccc(Cl)c1C(=O)O | inactive | 
CCN(Cc1c(F)cccc1Cl)c1c([N+](=O)[O-])cc(C(F)(F)F)cc1[N+](=O)[O-] | inactive | 
S=C([S-])NCCNC(=S)[S-].[Mn+2] | inactive | 
Cc1nn(C)c(Oc2ccccc2)c1C=NOCc1ccc(C(=O)OC(C)(C)C)cc1 | inactive | 
CCOC(=O)C(C)Oc1ccc(Oc2cnc3cc(Cl)ccc3n2)cc1 (stereo not given) | inactive | 
C[C@]12CC[C@@H]3c4ccc(O)cc4C[C@@H](CCCCCCCCCS(=O)CCCC(F)(F)C(F)(F)F)[C@H]3[C@@H]1CC[C@@H]2O (stereo not given in full) | inactive | 
C=CCOC(Cn1ccnc1)c1ccc(Cl)cc1Cl (stereo not given) | inactive | 
O=C(c1ccccc1)C1CCCCC1 | inactive | 
CC(C)(c1ccc(O)cc1)c1ccc(O)cc1 | inactive | 170 µM (active) and 110 µM (active)
CC(C)CCCCCCc1ccc(O)cc1 |  | 100 µM (active)
COC(=O)c1ccc(CNS(C)(=O)=O)cc1S(=O)(=O)NC(=O)Nc1nc(OC)cc(OC)n1 | inactive | 
